The whole screen tested about 400,000 compounds, of which about 13,000 (3.2%) were called active. Entries that show only a call come without a potency. Roughly 18% stayed inconclusive and do not appear here. Calls come from the whole dose curve; as a rule, active = well fitted cell-killing curve with a large enough effect; inconclusive = small, poorly fitted or top-dose-only effect, or effect the other way; inactive = flat fitted curve, though single readings scatter. Only a selection was taken, and actives are over-represented in it overall.
experiment: qHTS assay for MDR1-selective chemotherapeutics: Primary screen using the drug-selected MDR subline cells KB-V1; conditions: KB-V1 MDR cells viability, CellTiter-Glo, 72 h; series mostly up to 46.1 µM; note: nearly all actives have a fitted effect of over 60% in size
How it was run: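 Cells of the MDR subline KB-V1 are plated, dosed with compound at multiple concentrations, and incubated 72 h at 37 degrees C; CellTiter-Glo is then added and luminescence read after 10 min.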
Potency is the fitted concentration of half-maximal effect.

SMILES | Potency
O=C(c1cc2c(s1)CCC2)N1CCN(c2ccccc2)CC1 | 20.6 µM (active)
O=C(COc1ccc(S(=O)(=O)N2CCCC2)cc1[N+](=O)[O-])N1CCCCC1 | inactive
COc1cccc(NC(=O)Nc2ccc(F)cc2)c1 | inactive
CCc1nn(CC(=O)Nc2cccc(C)c2C)c(=O)c2cc3sccc3n12 | inactive
CNc1nccc(-c2ccc(Cl)cc2)c1C#N | 8.2 µM (active)
COc1ccc(-c2c(C)c3ccc(O)c(CN4CCN(C)CC4)c3oc2=O)cc1OC | inactive
O=C(NCc1cccnc1)c1cc(C2CCCN(C(=O)C3CCCCC3)C2)on1 (configuration not stated) | inactive
CCCn1c(NCc2ccccc2F)nc2ccccc21 | inactive
CCc1ccccc1NC(=O)/C(=C/c1ccccc1)c1ccccc1 | inactive
Cc1ccc(F)cc1NC(=O)CCSc1nc(-c2ccco2)cc(C(F)(F)F)n1 | inactive
O=C(NCc1ccc(F)cc1)c1cc(C2CCCCN2C(=O)c2cccs2)on1 (configuration not stated) | inactive
CC[C@]1(O)C[C@@H]2CN(CCc3c([nH]c4ccccc34)[C@@](C(=O)OC)(c3cc4c(cc3OC)N(C)[C@H]3[C@@](O)(C(=O)OC)[C@H](OC(C)=O)[C@]5(CC)C=CCN6CC[C@]43[C@@H]65)C2)C1 | 5.17 µM (active)
CCOC(=O)c1cnc(SCC(=O)Nc2ccccc2C(=O)OC)nc1N | 2.59 µM (active)
Cc1cc(Br)cn2c(Cc3cccc(F)c3)c(-c3cccc(Br)c3)nc12 | inactive
Cc1ccccc1NC(=O)C1CCN(C(=O)NC2CCCCC2)CC1 | inactive
CC(Oc1ccc2ccccc2c1)C(=O)NNC(=S)NC(=O)c1ccco1 (configuration not stated) | 3.66 µM (active)
CCOC(=O)c1nnn(CC(=O)Nc2cccc(F)c2)c1C(=O)OCC | inactive
CC1(C(=O)O)CCCN(C(=O)/C=C/c2ccccc2)C1 (configuration not stated) | inactive
CCn1c(SCC(=O)NCC2CCCO2)nc2ccccc21 (configuration not stated) | inactive
Cc1ccc(Cc2c(-c3ccco3)nc3ccc(Cl)cn23)cc1 | inactive
O=C(CCn1ccc2cc(S(=O)(=O)N3CCCC3)ccc21)NCc1cccc(Cl)c1 | inactive
COc1cc2ccccc2cc1C(=O)Nc1ccc(NC(=O)c2cccs2)cc1 | inactive
O=C(NCc1cccs1)C1CCN(S(=O)(=O)c2ccc3c(c2)OCCO3)CC1 | inactive
COC(=O)c1ccc(NC(=O)c2cc(Cl)ccc2OC)cc1 | inactive
CCOc1ncccc1C(=O)OCC(=O)N1c2ccccc2CC1C (configuration not stated) | inactive
COc1cc(N=Cc2c(O)[nH]c3ccccc23)cc(OC)c1OC | 4.11 µM (active)

SMILES | Potency
COCCNC(=O)CSc1nc(N)c(NC(=O)c2ccco2)c(=O)[nH]1 | inactive
CCOc1ccc(CCN2C(=O)C(=O)N([C@@H](Cc3ccc(O)cc3)CN3CCC[C@H]3CN3C(=O)C(=O)NC[C@@H]3CC(C)C)C[C@@H]2Cc2ccccc2)cc1 | inactive
CC1(C)CC(=O)C=C(c2ccc(COC(=O)c3cc(F)cc(F)c3)cc2)C1=O | inactive
COc1cccc(Cn2cc(/C=N/NC(=O)c3cc(O)cc(O)c3)c3ccccc32)c1 | inactive
Cc1ccc(C(O)P(=O)(OC(C)C)c2ccc(N(C)C)cc2)cc1 (configuration not stated) | inactive
C=CCn1c(CCc2ccc(OC(C)C)cc2)n[nH]c1=S | inactive
Cc1cc(C)c2cc(CN(Cc3nnnn3Cc3ccc(F)cc3)C3CCCC3)c(=O)[nH]c2c1 | inactive
Cc1ccc(S(=O)(=O)/N=C(/Nc2ccccn2)c2ccc(Cl)cc2)cc1 | inactive
Cc1cc2nc(NC(=O)c3ccc(S(=O)(=O)N4CCOCC4)cc3)sc2cc1C | inactive
Cc1[nH]c2ccccc2c1C(=O)C(=O)N(C)c1ccccc1 | inactive
CC(=O)c1ccc(NC(=O)CSc2nc3ccccc3c(=O)n2CCCN2CCOCC2)cc1 | inactive
CCCNC(=O)C1(C)CCN(C(=O)c2ccc(F)cc2Cl)C1 (configuration not stated) | inactive
Cc1ccc(-c2nn3c(=O)cc(CN4CCN(S(=O)(=O)c5ccc(Cl)cc5)CC4)nc3s2)cc1 | inactive
Cc1ccccc1-c1nc(CS(=O)(=O)CC(=O)Nc2cc(Cl)cc(Cl)c2)c(C)o1 | inactive
O=C(CC[C@H]1O[C@@H](n2ccc(=O)[nH]c2=O)[C@H](O)[C@@H]1O)N[C@H](Cc1ccccc1)C(=O)NCCCN1CCCC1=O | inactive
COC(=O)C[C@@H]1C=C[C@@H](NC(=O)c2ccc3c(c2)OCO3)[C@@H](CO)O1 | inactive
O=C(Nc1nnc([C@H]2C[C@H](O)[C@@H](CO)O2)s1)c1cccc(Cl)c1 | inactive
C[C@H](CO)N1C[C@H](C)[C@@H](CN(C)S(=O)(=O)c2ccc(F)cc2)OCc2cnnn2CCCC1=O | inactive
O=C(Cc1ccccc1)NCc1ccc(F)cc1 | inactive
Cc1c(CCO)sc[n+]1CC(=O)c1ccc2ccccc2c1 | inactive
CN(C)C(CNC(=O)Cc1ccc([N+](=O)[O-])cc1)c1ccccc1 (configuration not stated) | inactive
Cc1cccc(N(Cc2ccccc2)C(=O)c2cc(S(=O)(=O)N3CCOCC3)ccc2F)c1 | inactive
CC(C)n1ncc2c(C(=O)NCc3ccccc3CN(C)C)cc(C3CC3)nc21 | inactive
CCCCn1c(SCC(=O)NCC2CCCO2)nc2ccc(N3CCOCC3)cc2c1=O (configuration not stated) | 3.66 µM (active)
CC(Nc1ccccc1)c1cccnc1 (configuration not stated) | inactive
CCCCNC(=O)c1nc(C2CCN(S(=O)(=O)c3ccc(F)c(F)c3)CC2)oc1-c1cccc(C(F)(F)F)c1 | inactive

SMILES | Potency
Cc1ccc(S(=O)(=O)NCc2csc(C)n2)c(C)c1 | inactive
COC(=O)C1=CN(c2c(C)cc(C)cc2C)C(N)=C(C#N)C1c1cccc(F)c1 (configuration not stated) | inactive
O=C(CSc1nc2ccccc2c(=O)n1CCCO)NC1CC1 | inactive
Brc1ccc2nc(-c3ccccc3)c(Cc3ccccc3)n2c1 | inactive
CCc1ccc(Sc2cc(C(=O)NCCCOC(C)C)c3ccccc3n2)cc1 | inactive
CCC(=O)N1c2ccccc2CC1C(=O)N1CCN(c2cccc(OC)c2)CC1 (configuration not stated) | inactive
CN(C)c1nc(Nc2ccc(Cl)c(Cl)c2)nc(N(C)C)n1 | inactive
O=C(CSc1ccccc1)Nc1cccc(S(=O)(=O)N2CCCCC2)c1 | inactive
Cn1c(CCN2CCN(c3ccccn3)CC2)nc2cc(NS(=O)(=O)c3ccc(F)cc3)ccc21 | inactive
Cc1cccc(S(=O)(=O)N(C)C[C@H]2OCc3cnnn3CCCC(=O)N([C@@H](C)CO)C[C@H]2C)c1 | inactive
CCOC(=O)c1csc(NC(=O)c2ccc(S(=O)(=O)N3CCCC3)cc2)n1 | inactive
CS(=O)(=O)N(CC(=O)NCc1ccco1)c1ccc2c(c1)OCO2 | inactive
O=C(Nc1ccc2c(c1)CCC2)c1cccc(S(=O)(=O)N2CCN(c3ccc(F)cc3)CC2)c1 | inactive
C[C@H]1CN([C@@H](C)CO)C(=O)c2cc(-c3ccccc3F)cnc2O[C@H]1CN(C)C(=O)C1CCOCC1 | inactive
CC(C)CC1C(=O)N(Cc2cn(Cc3ccco3)nn2)CCS(=O)(=O)N1Cc1ccc(-c2ccc(Cl)c(Cl)c2)cc1 (configuration not stated) | inactive
COCC(C)n1c(SCc2ccc(C(=O)OC)o2)nc2ccccc2c1=O (configuration not stated) | inactive
CC(C)Cn1c(N)c(C(=O)NCc2cccs2)c2nc3ccccc3nc21 | 10.3 µM (active)
O=C(CCNC(=O)c1ccccc1Cl)NCc1ccco1 | inactive
COc1ccc(F)cc1S(=O)(=O)NCC(c1ccc2c(c1)OCO2)N1CCN(C)CC1 (configuration not stated) | inactive
CC(=NNC(N)=O)C1CC2CCC1CC2 (configuration not stated) | inactive
CCCn1nc(NS(=O)(=O)c2ccccc2)c2cc3cc(C)ccc3nc21 | 14.6 µM (active)
CC1(C(=O)Nc2ccc3c(c2)OCCO3)CN(S(C)(=O)=O)CC(=O)N1Cc1cccc(F)c1 (configuration not stated) | inactive
CCc1cc(C(=O)N(CC)CC(=O)Nc2c(F)cccc2F)sc1C | inactive
Nc1cc(=O)n(Cc2ccccc2)c(=O)n1Cc1ccccc1 | 18.4 µM (active)
COc1cccc(NC(=O)C2(C)CCN2C(=O)CCC2CCCC2)c1 (configuration not stated) | inactive
CN(Cc1ccccc1)c1ccc(/C=C/c2ccnc3ccccc23)cc1 | inactive

SMILES | Potency
CCCCCOC(=O)NCCOC(=O)Nc1ccc(C(=O)OCC)cc1 | 16.4 µM (active)
C=CCn1c2ccccc2c2nnc(SC(CC)C(=O)Nc3nc(C)c(C(=O)OCC)s3)nc21 (configuration not stated) | 2.31 µM (active)
O=C(COc1ccccc1Cl)N1N=C(c2cccs2)CC1c1ccco1 (configuration not stated) | inactive
CC(=O)c1ccc(NC(=O)c2sc3nc4n(c(=O)c3c2C)CCCCC4)cc1 | 18.4 µM (active)
CCCCNC(=O)Cn1c(SCc2cccc(Cl)c2)nc2ccncc21 | inactive
COC(=O)c1ccc2nc(-c3ccc(F)cc3)c(Cc3ccc(C)cc3)n2c1 | 9.2 µM (active)
Cc1cccc(N2CCN(Cc3c(C)n(C)n(-c4ccccc4)c3=O)CC2)c1C | 18.4 µM (active)
CCc1ccc(S(=O)(=O)N/N=C\c2ccc([N+](=O)[O-])o2)cc1 | inactive
CCCNC(=O)C1(C)CCN1C(=O)Cc1ccc(-c2ccccc2)cc1 (configuration not stated) | inactive
OC(c1ccc(F)cc1)c1ncc(-c2cccc(C(F)(F)F)c2)[nH]1 (configuration not stated) | inactive
C[C@@H]1CN([C@@H](C)CO)C(=O)c2cc(Br)cnc2O[C@@H]1CN(C)C(=O)C1CCCCC1 | inactive
OC(CNCC1CCCO1)Cn1c2ccc(Br)cc2c2cc(Br)ccc21 (configuration not stated) | 23.1 µM (active)
S=C(Nc1ccc(Br)cc1Cl)NC1CCN(Cc2ccccc2)CC1 | 11.6 µM (active)
Cc1cccc(C(=O)C(O)(c2ccccc2)C2CCCCC2=O)c1 (configuration not stated) | inactive
CCOc1ccccc1Nc1nnc(SCC(=O)NCC2CCCO2)s1 (configuration not stated) | inactive
O=C(O)C(=Cc1ccc([N+](=O)[O-])cc1)CCc1ccccc1 | inactive
COc1cc(OC)cc(C(=O)NCCc2csc3nc(-c4ccccc4F)nn23)c1 | inactive
CC(C)CC(=O)N=C1SC2CS(=O)(=O)CC2N1CCc1ccccc1 (configuration not stated) | 13 µM (active)
COc1ccc(-c2nc3cnccn3c2NC2CCCCC2)cc1-c1cccc(Cl)c1 | 14.6 µM (active)
O=c1[nH][nH]c2c1[C@H](c1ccc(Cl)cc1)O[C@H](CCc1ccccc1)C2 | inactive
O=c1c([N+](=O)[O-])cc(C(F)(F)F)cn1Cc1cccc(Cl)c1 | 18.4 µM (active)
CC1(Oc2ccc(Cl)cc2)CCN(Cc2csc3ccccc23)C1 (configuration not stated) | inactive
COc1ccc2c(CN3CCN(S(=O)(=O)c4cccs4)CC3)cc(=O)oc2c1 | 13 µM (active)
C=CCOc1cccc(C2NC(=O)c3ccccc3O2)c1 (configuration not stated) | inactive

From PubChem BioAssay AID1347076 (National Center for Advancing Translational Sciences (NCATS), 2019)
